Results on 37 compounds are retold here after PubChem BioAssay (NCI).

Compounds without any hit were thinned out: in the full panel of roughly 83,000, 20% have a hit.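 Method: cells in 96-well plates; compound added at one concentration; 48 h incubation; percent growth measured; values under 10 scored active.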 Unmarked numbers belong to inactive results.

For the first assay, the system named is SK-MEL-2 melanoma. In words: NCI-60 one-dose screen, 48 h (100 = growth as untreated, 0 = no growth, -100 = all killed). To be noted: 10 µM unless noted.
Regarding `O=C(OCc1ccc2c(Cl)cc(Cl)c(O)c2n1)N1CCN(C(=O)c2cc3cc(F)ccc3[nH]2)CC1`, the growth is 22.9%.
For `COc1ccc(C(C(=O)O)c2ccc(OC)cc2)cc1`, the growth was 111%.
As to `O=C1COCCN1c1ccc(NCc2cn(Cc3ccc(F)cc3)c3ccccc23)cc1`, the growth is 56.7%.
For `O=C(Nc1cc(-c2cccnc2)nc(NCCCN2CCOCC2)n1)c1cc(Br)cc(C(F)(F)F)c1`, the growth was 81.3%.
The same measure, in the same setting: as for `CS(=O)(=O)c1cccnn1`, the figure is 98.8%; as for `C[C@]12CCc3c(ccc4cc(O)ccc34)[C@@H]1CC[C@H]2O`, 101%; as for `CN(Cc1cccc(C(F)(F)F)c1)C(=O)[C@@H](CC(=O)N1CCC(N2CCCCC2)CC1)N1C(=O)[C@@H](N2C(=O)OC[C@@H]2c2ccccc2)[C@H]1/C=C/c1ccccc1`, 100%.

The next assay concerns EKVX NSCLC. Described as above. To be noted: 10 µM unless noted.
For `O=C(CCCCCCSc1nc(-c2ccc(Cl)cc2)cc(-c2ccc(Cl)cc2)n1)NO`, the growth is 50.9%.
For the compound `O=C1CC(C(F)(F)F)Cc2nc3ccc(Br)cc3cc21` (centres undefined), the growth is 81%.
For `COc1ccc(C2NC(=O)C(C#N)c3c2sc2c(F)cccc32)cc1` (centres undefined), the growth was 62.8%.
For the compound `CCCCCn1sc(=O)n(Cc2ccc(CNC(=O)OCc3ccc4cccc(O)c4n3)cc2)c1=O`, the growth is 28.7%.
Regarding `O=[N+]([O-])c1cccc(N=NNc2cccc([N+](=O)[O-])c2)c1`, the growth was 84.6%.
Regarding `CCN(CC)CCCOc1ccc2c(c1)O/C(=C\c1cccc(OC)c1)C2=O`, the growth was 97.4%.
The same measure, in the same setting: the result for `O=C(OCc1ccc2c(Cl)cc(Cl)c(O)c2n1)N1CCNCC1` reads 33.1%; that for `C=CCCCCOc1ccccc1-c1cnc(OCCCCC=C)n1C`, 85.2%.
Regarding `CSc1nc(=S)c2nc(SC)n(-c3ccccc3)c2[nH]1`, the growth is 105%.
On the same count and under the same terms, the result for `CC1Cc2c(Cl)ncnc2N(C)c2ccc(O)cc21` (centres undefined) reads 51.3%.
On to `Nc1nc(Nc2ccccc2)c2ncn(Cc3ccc4c(c3)OCO4)c2n1`, for which the growth is 48.7%.
As for `COc1ccc(-c2cc(-c3ccc(Cl)cc3)nc(SCCCCCCC(=O)NO)n2)cc1`, the growth was 44.2%.
Same read-out and setting: the result for `COc1ccc(C(=O)CSc2nccc(Nc3ccc(C(=O)O)cc3)n2)cc1` reads 103%; that for `CC1(C)OC2[C@@H](CNC(=O)NC(=O)NC(=O)CI)O[C@@H](n3cnc4c(NC(=O)Nc5ccccc5)ncnc43)[C@H]2O1` (some centres undefined), 77.3%.
Same read-out and setting: as for `Cn1cc(-c2noc(-c3cn(C)c4ncc(F)cc34)n2)c2cc(Cl)ccc21`, the figure is 47.1%.
As to `COCCCNc1nc(NC(=O)c2cc(Br)cc(C(F)(F)F)c2)cc(-c2cccnc2)n1`, the growth was 96%.
Consider `O=C(NCCCNC(=O)OCc1ccc2cccc(O)c2n1)OCc1ccc2cccc(O)c2n1`, for which the growth was 79.9%.
Same read-out and setting: as for `COc1cccc(-c2[nH]c(=S)ncc2C(=O)c2ccccc2)c1`, the figure is 86.9%; as for `CCN(CCO)CCC(=O)c1ccc([N+](=O)[O-])cc1`, 103%; as for `Cc1ccc(N)c(O)c1`, 98.6%.
For `CC(C)C1=NOC(=O)C1=Cc1cn(-c2ccccc2)nc1-c1ccc(Br)cc1`, the growth was 93.3%.
On to `Cc1cc[n+](CCCCCCCCCC[n+]2ccc(C)cc2)cc1`, for which the growth is 95.4%.
Regarding `C[C@@H](NC(=O)[C@@H](CC(=O)N1CCC(N2CCCCC2)CC1)N1C(=O)[C@@H](N2C(=O)OC[C@@H]2c2ccccc2)[C@H]1/C=C/c1cccc(Cl)c1)c1ccccc1`, the growth is 66.5%.
Still for that read-out and setting: as for `C/C=C/C1OC23CCCCC2C(C#N)(C(=N)O3)C1(C#N)C#N` (centres undefined), the figure is 106%; as for `CCCOc1ccc(-c2nc(-c3ccc(N)cc3)cs2)cc1`, 95.6%.
Still for that read-out and setting: the result for `Cc1ccccc1OC(=O)c1cccc(Cl)c1` reads 99.2%; that for `CC(C)c1ccc(C(=O)Nc2nc3ccc(O)cc3s2)cc1`, 37.4%; that for `COc1cc(-c2nc(SCCC(C)C)nc(Nc3ccc(S(N)(=O)=O)cc3)c2C#N)cc(OC)c1OC`, 45.1%.
With `O=C(CSc1nc2ccc([N+](=O)[O-])cc2[nH]1)Nc1cccc(Cl)c1`, the growth is 16.7%.
Same read-out and setting: as for `COc1ccc2nc3cc(Cl)ccc3c(Nc3ccc(O)cc3)c2c1`, the figure is 94.5%.
For the compound `O=C(OCc1ccc2c(Cl)cc(Cl)c(O)c2n1)N1CCN(C(=O)c2cc3cc(F)ccc3[nH]2)CC1`, the growth is 94.5%.
Regarding `COc1ccc(C(C(=O)O)c2ccc(OC)cc2)cc1`, the growth was 106%.
On the same count and under the same terms, the result for `O=C1COCCN1c1ccc(NCc2cn(Cc3ccc(F)cc3)c3ccccc23)cc1` reads 91%; that for `O=C(Nc1cc(-c2cccnc2)nc(NCCCN2CCOCC2)n1)c1cc(Br)cc(C(F)(F)F)c1`, 77.4%.
As to `CS(=O)(=O)c1cccnn1`, the growth is 76.9%.
Take `C[C@]12CCc3c(ccc4cc(O)ccc34)[C@@H]1CC[C@H]2O`: the growth is 56.9%.
`CN(Cc1cccc(C(F)(F)F)c1)C(=O)[C@@H](CC(=O)N1CCC(N2CCCCC2)CC1)N1C(=O)[C@@H](N2C(=O)OC[C@@H]2c2ccccc2)[C@H]1/C=C/c1ccccc1`: the growth is 89.9%.
